This is an account of results in PubChem BioAssay.

Experiment [1] is described as follows: optical density shifts of acrAB sulA E. coli – strain DRC41, OD650, 48 h, E. coli filamentation inducer project, primary screen (AID 1152).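 Further: E. coli MC1000 strain DRC41 lacking acrAB efflux pump and sulA.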 Particulars: higher = more signal, called active from +8 up or from −8 down.
Experiment [2] can be described thus: probe aLefty1 binding on compound microarray – biochemical, small-molecule microarray, 635/667 nm fluorescence, primary screen (AID 1153).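 Further: score merges spot fluorescence with signal-to-noise ratio from the scanned slide images.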 Particulars: higher = more signal.
The nature of experiment [3]: plasmodial surface anion channel blockers, osmotic lysis – cell-based, P. falciparum Indochina, OD700, 1 h, primary screen (AID 1154). Particulars: P. falciparum Indochina infected RBC osmotic lysis, higher = more signal, called active from +8 up or from −8 down.
Experiment [4] is described as follows: plasmodial surface anion channel blockers, osmotic lysis – cell-based, P. falciparum Indochina, OD700, 2 h, primary screen (AID 1155).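 Further: lysis reports solute entry through the parasite surface anion channel PSAC.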 Particulars: P. falciparum Indochina infected erythrocytes, higher = more signal, called active from +8 up or from −8 down.
The nature of experiment [5]: changes in parasitized red cell lysis, either direction – P. falciparum Indochina, OD700, 3 h, PSAC antagonist project, primary screen (AID 1156). The note with it: P. falciparum-infected erythrocytes, osmotic lysis, higher = more signal, called active from +8 up or from −8 down.
Experiment [6] is described as follows: plasmodial surface anion channel blockers, osmotic lysis – cell-based, P. falciparum Indochina, OD700, 18 h, primary screen (AID 1157). Particulars: P. falciparum Indochina infected erythrocytes, osmotic lysis OD700, 18 h; higher = more signal, called active from +8 up or from −8 down.
The nature of experiment [7]: S6 kinase pathway phospho-S6 level changes – cell-based, A549, cytoblot, luminescence, serum-stimulated, primary screen (AID 1158).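 Further: serum-stimulated A549 lung adenocarcinoma cells; signal is phosphorylated S6 detected by cytoblot immunostaining with HRP secondary.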 Particulars: 5 h, higher = more signal.
The target in experiment [8] is NADPH oxidase 2 (Homo sapiens) (UniProt P04839). Nature of the experiment: compounds shifting NOX2 Amplex Red fluorescence – cell-based, HEK293-NOX2, PMA-stimulated, NOX inhibitor project, primary screen (AID 1159). Further: test concentration not given here. Particulars: 45 min, higher = more signal, called active from +8 up or from −8 down.
NADPH oxidase 2 (Homo sapiens), sequence (P04839 whole entry, looked up): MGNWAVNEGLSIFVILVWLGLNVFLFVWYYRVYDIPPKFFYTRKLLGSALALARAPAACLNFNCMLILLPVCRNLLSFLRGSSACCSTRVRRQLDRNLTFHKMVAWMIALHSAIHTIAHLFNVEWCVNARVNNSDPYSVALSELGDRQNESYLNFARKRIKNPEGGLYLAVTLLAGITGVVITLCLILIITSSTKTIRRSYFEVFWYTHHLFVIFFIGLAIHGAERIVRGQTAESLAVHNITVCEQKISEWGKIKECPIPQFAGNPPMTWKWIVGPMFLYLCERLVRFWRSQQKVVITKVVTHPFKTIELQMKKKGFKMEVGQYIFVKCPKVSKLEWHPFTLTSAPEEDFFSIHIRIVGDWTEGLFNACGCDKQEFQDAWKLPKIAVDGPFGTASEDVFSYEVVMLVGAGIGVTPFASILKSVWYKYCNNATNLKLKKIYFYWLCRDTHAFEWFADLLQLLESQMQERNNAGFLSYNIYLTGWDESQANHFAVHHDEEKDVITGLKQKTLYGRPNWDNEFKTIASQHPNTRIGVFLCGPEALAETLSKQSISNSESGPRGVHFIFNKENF
Experiment [9] deals with NADPH oxidase 4 (Homo sapiens) (UniProt Q9NPH5). Briefly: compounds shifting NOX4 Amplex Red fluorescence – cell-based, HEK293-NOX4, tetracycline-induced, NOX inhibitor project, primary screen (AID 1160). Particulars: HEK293-NOX4, Amplex Red H2O2 fluorescence, 45 min; higher = more signal, called active from +8 up or from −8 down.
NADPH oxidase 4 (Homo sapiens), sequence (Q9NPH5 whole entry, looked up): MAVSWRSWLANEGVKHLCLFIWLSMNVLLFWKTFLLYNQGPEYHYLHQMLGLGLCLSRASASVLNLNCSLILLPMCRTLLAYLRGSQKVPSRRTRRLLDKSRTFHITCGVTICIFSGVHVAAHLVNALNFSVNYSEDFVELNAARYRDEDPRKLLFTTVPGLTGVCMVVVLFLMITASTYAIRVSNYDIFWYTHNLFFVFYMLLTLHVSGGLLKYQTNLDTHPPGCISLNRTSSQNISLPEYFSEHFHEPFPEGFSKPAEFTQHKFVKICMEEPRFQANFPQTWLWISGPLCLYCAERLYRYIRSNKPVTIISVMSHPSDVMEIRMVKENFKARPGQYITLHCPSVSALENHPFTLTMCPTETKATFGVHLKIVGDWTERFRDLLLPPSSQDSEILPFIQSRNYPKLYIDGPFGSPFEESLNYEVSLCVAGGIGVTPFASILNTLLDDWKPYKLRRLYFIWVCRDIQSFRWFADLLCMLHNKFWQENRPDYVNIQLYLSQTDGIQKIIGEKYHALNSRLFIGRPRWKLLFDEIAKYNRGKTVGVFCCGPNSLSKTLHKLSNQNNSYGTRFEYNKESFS
For experiment [10], the target named is NADPH oxidase 5 (Homo sapiens) (UniProt Q96PH1). Nature of the experiment: compounds shifting NOX5 Amplex Red fluorescence – cell-based, HEK293-NOX5, NOX inhibitor project, primary screen (AID 1161). The note with it: HEK293-NOX5, ionomycin, 45 min, higher = more signal.
NADPH oxidase 5 (Homo sapiens), sequence (Q96PH1 whole entry, looked up): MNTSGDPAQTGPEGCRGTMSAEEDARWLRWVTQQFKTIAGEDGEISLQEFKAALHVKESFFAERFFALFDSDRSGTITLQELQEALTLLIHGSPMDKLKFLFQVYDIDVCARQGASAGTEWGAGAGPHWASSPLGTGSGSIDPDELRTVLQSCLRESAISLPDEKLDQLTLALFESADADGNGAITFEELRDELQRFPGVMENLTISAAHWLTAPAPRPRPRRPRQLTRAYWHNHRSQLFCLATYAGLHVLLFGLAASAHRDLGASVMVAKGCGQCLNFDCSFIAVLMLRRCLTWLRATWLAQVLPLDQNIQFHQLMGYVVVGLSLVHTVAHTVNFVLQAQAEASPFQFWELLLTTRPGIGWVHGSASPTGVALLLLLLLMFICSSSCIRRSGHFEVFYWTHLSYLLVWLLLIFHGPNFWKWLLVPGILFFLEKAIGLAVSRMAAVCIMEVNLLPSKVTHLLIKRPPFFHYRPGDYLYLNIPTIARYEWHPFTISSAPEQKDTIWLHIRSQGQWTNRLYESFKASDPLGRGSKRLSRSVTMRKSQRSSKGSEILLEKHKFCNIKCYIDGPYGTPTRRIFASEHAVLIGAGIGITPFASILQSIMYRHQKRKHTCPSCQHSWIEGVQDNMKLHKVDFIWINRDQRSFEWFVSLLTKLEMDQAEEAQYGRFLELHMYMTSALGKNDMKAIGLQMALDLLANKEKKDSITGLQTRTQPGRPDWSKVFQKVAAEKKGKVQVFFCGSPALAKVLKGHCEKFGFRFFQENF
Experiment [11] in a line: compound effects on lung adenocarcinoma cell viability – A549, calcein-AM fluorescence, 48 h, basal, profiling panel (AID 1162). Further: test concentration not given here. Particulars: higher = more signal.
Experiment [12] is described as follows: compound effects on differentiated 3T3-L1 adipocyte viability – cell-based, 3T3-L1 adipocytes, calcein-AM fluorescence, 48 h, basal, profiling panel (AID 1163). Further: test concentration not given here. The note with it: 3T3-L1 adipocytes viability, higher = more signal.
A short description of experiment [13]: compound effects on hepatocellular carcinoma cell viability – HepG2, calcein-AM fluorescence, 48 h, basal, profiling panel (AID 1164). Further: test concentration not given here. Particulars: higher = more signal.
The nature of experiment [14]: compound effects on multiple myeloma cell viability – MM1S, calcein-AM fluorescence, 48 h, basal, profiling panel (AID 1165).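 Further: viability of MM1S multiple myeloma cells under basal unstimulated conditions; test concentration not given here.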 Particulars: higher = more signal.
Experiment [15] in a line: calcein-AM signal in unstimulated myeloma cells – cell-based, calcein-AM fluorescence, 48 h, PK04 Diversity Set, profiling panel (AID 1166).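 Further: cells grown under basal conditions without added stimulus; test concentration not given here.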 Particulars: RPMI8226 myeloma viability, higher = more signal.
Experiment [16] in a line: JC-1 mitochondrial signal, unstimulated HepG2 cells – cell-based, JC-1 fluorescence, 24 h, 100 nL compound, profiling panel (AID 1167). Further: test concentration not given here. Particulars: HepG2 mitochondrial potential, higher = more signal.
The nature of experiment [17]: JC-1 mitochondrial signal, unstimulated adipocytes – cell-based, JC-1 fluorescence, 3T3-L1 adipocytes, 24 h, 100 nL compound, profiling panel (AID 1168). Further: test concentration not given here. The note with it: JC-1 mitochondrial fluorescence, higher = more signal, called active from +8 up or from −8 down.
A short description of experiment [18]: JC-1 mitochondrial signal, unstimulated myeloma cells – cell-based, JC-1 fluorescence, RPMI8226, 24 h, 100 nL compound, profiling panel (AID 1169). Further: test concentration not given here. The note with it: JC-1 mitochondrial potential fluorescence, higher = more signal.
Experiment [19] in a line: JC-1 mitochondrial signal, unstimulated MM1S myeloma – cell-based, JC-1 fluorescence, 24 h, 100 nL compound, profiling panel (AID 1170). Further: test concentration not given here. The note with it: MM1S mitochondrial potential, higher = more signal.
Experiment [20] is described as follows: resazurin metabolic signal in A549 cells – cell-based, resazurin fluorescence, 24 h, PK04 Diversity Set, profiling panel (AID 1171). Further: test concentration not given here. The note with it: A549 viability, higher = more signal, called active from +8 up or from −8 down. (In general: Alamar Blue is a resazurin reagent that responds to reducing activity.)

The source made the active and inactive calls.

As for `CCOC(=O)NN=C1C[C@@H](O)[C@@H](O)[C@@H]2[C@@H]3C(=O)N(Cc4ccc5c(c4)OCO5)C(=O)[C@@H]3CC[C@H]12`, the z-score in experiment [1] is 0.245 (inactive); in experiment [3], 5.49 (inactive); in [4] it was 0.756 (inactive); in experiment [5], 0.41 (inactive); in [6] it was 0.476 (inactive); in experiment [7], -0.4. For the same compound, the z-score in experiment [8] was -3.49 (inactive); in experiment [9] it was -0.0101 (inactive); in [10], -0.598; in experiment [11], -0.257; in experiment [12], -0.132; in experiment [13], 0.473. Moreover, the z-score in experiment [14] is 0.457; in [15] it was -0.0903; in [16], -0.268; in [17] it was -0.754 (inactive); in [18], 0.386; in experiment [19], -1.34. The z-score in [20] is -0.027 (inactive). This compound yielded a composite z-score in experiment [2] of -0.239.

In the case of `CCCCC#C[C@@H]1C=C[C@H](Oc2cc(OC)c(OC)c(OC)c2)[C@@H](COC(=O)OCC)O1`, the z-score in experiment [1] was 0.525 (inactive); in experiment [3], 8.03 (active); in [4], 0.673 (inactive); in experiment [5], -0.172 (inactive); in experiment [6] it was 0.0018 (inactive); in experiment [7], -0.153. For the same compound, the z-score in experiment [8] was -1.82 (inactive); in [9], 0.215 (inactive); in experiment [10] it was -2.66; in experiment [11], 1.75; in [12], -0.931; in [13], 0.928. In addition, the z-score is -2.65 in [14]; -1.86 in experiment [15]; -0.163 in experiment [16]; 0.841 (inactive) in experiment [17]; 0.23 in [18]; -0.254 in [19]. In addition, the z-score in [20] is -0.108 (inactive). This compound returned a composite z-score in experiment [2] of -0.147.

`O=C(C=Cc1ccc2c(c1)OCO2)c1ccc(F)cc1`: the z-score was -0.394 (inactive) in experiment [1]; 20.7 (active) in experiment [3]; 3.22 (inactive) in experiment [4]; -0.0309 (inactive) in experiment [5]; 0.47 (inactive) in experiment [6]; -0.41 in experiment [7]. Also, the z-score was 1.75 (inactive) in experiment [8]; -2 (inactive) in [9]; -1.56 in experiment [10]; -0.182 in experiment [11]; 0.867 in experiment [12]; -0.358 in experiment [13]. Besides, the z-score is -3.26 in experiment [14]; -3.41 in [15]; -0.698 in [16]; -0.211 (inactive) in experiment [17]; -0.811 in [18]; -0.286 in experiment [19]. Besides, in experiment [20], the z-score was 0.275 (inactive). This compound also registered a composite z-score in [2] of 0.0685.

Consider `CC(C)CON=C1C[C@@H](O)[C@@H](O)[C@@H]2[C@@H]3C(=O)N(C4CCCCC4)C(=O)[C@@H]3CC[C@@H]12`, for which the z-score in experiment [1] was -1.24 (inactive); in experiment [3] it was -0.133 (inactive); in experiment [4] it was -0.346 (inactive); in experiment [5] it was -0.383 (inactive); in [6], -0.0384 (inactive); in experiment [7] it was -0.354. Besides, the z-score in experiment [8] is 1 (inactive); in experiment [9], -1.59 (inactive); in experiment [10], -0.143; in [11], -0.162; in [12] it was 0.617; in [13], -0.323. The z-score is -0.34 in [14]; -0.271 in [15]; -1.21 in experiment [16]; -0.49 (inactive) in experiment [17]; -0.0174 in [18]; 0.268 in [19]. Also, the z-score in experiment [20] is -0.048 (inactive). Besides, the composite z-score in experiment [2] is -0.0662.
